# Data from PubChem BioAssay (NCATS).
# Several values for one entry are separate records, joined by “and”; a condition that tells them apart may be missing. Identical values can stand only once. Records with an inconclusive call do not appear. A call without a number means that no potency is given here. Some structures have more than one record in an assay (separate samples or runs), and their calls can disagree. Activity calls are given as the source filed them. Unless noted, calls come from the whole dose curve; as a rule, active = well fitted curve in the direction sought with a large enough effect; inconclusive = small, poorly fitted or top-dose-only effect, or another doubt; inactive = no such curve, though single readings can be large; an effect the other way counts as inactive or inconclusive.
# Tests used:
# [1] = High Content Imaging Cell-Based qHTS for Inhibitors of the mTORC1 Signaling Pathway in MEF Cells (AID 2667); note: potency is the fitted concentration of half-maximal effect
# Summary of the method: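 Immunofluorescence for rpS6 phosphorylation in MEFs of Tsc2-/-, p53-/- background rescued with WT Tsc2. Compound exposure lasted 24 hrs. Inhibition was scored against rapamycin-treated control wells.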
# [2] = target: Ubiquitin carboxyl-terminal hydrolase 2 (Homo sapiens) (UniProt O75604); assay: qHTS Validation Assay for Inhibitors of Ubiquitin-specific Protease USP2a Using CHOP2 as the Reporter (AID 463106)
# Summary of the method: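 10nM USP2 core + cpd, 30min RT; add 25nM Ub-CHOP2/25nM substrate; 60min RT; FI 485/531nm. Buffer Tris pH 8.0, CaCl2, BME, CHAPS. Norm. to NEM = 100% inhibition; time-zero read flags fluorescent artifacts.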
# [3] = target: DNA polymerase III PolC-type (Bacillus subtilis (strain 168)) (UniProt P13267); assay: qHTS Validation Assay for the Inhibitors of DNA Replication in Gram-Positive Bacteria (AID 485295);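 note: PicoGreen fluorescence of double-stranded DNA made on primed circular M13 template; series mostly up to about 57 µM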
# DNA polymerase III PolC-type (Bacillus subtilis (strain 168)), sequence (P13267 whole entry, looked up): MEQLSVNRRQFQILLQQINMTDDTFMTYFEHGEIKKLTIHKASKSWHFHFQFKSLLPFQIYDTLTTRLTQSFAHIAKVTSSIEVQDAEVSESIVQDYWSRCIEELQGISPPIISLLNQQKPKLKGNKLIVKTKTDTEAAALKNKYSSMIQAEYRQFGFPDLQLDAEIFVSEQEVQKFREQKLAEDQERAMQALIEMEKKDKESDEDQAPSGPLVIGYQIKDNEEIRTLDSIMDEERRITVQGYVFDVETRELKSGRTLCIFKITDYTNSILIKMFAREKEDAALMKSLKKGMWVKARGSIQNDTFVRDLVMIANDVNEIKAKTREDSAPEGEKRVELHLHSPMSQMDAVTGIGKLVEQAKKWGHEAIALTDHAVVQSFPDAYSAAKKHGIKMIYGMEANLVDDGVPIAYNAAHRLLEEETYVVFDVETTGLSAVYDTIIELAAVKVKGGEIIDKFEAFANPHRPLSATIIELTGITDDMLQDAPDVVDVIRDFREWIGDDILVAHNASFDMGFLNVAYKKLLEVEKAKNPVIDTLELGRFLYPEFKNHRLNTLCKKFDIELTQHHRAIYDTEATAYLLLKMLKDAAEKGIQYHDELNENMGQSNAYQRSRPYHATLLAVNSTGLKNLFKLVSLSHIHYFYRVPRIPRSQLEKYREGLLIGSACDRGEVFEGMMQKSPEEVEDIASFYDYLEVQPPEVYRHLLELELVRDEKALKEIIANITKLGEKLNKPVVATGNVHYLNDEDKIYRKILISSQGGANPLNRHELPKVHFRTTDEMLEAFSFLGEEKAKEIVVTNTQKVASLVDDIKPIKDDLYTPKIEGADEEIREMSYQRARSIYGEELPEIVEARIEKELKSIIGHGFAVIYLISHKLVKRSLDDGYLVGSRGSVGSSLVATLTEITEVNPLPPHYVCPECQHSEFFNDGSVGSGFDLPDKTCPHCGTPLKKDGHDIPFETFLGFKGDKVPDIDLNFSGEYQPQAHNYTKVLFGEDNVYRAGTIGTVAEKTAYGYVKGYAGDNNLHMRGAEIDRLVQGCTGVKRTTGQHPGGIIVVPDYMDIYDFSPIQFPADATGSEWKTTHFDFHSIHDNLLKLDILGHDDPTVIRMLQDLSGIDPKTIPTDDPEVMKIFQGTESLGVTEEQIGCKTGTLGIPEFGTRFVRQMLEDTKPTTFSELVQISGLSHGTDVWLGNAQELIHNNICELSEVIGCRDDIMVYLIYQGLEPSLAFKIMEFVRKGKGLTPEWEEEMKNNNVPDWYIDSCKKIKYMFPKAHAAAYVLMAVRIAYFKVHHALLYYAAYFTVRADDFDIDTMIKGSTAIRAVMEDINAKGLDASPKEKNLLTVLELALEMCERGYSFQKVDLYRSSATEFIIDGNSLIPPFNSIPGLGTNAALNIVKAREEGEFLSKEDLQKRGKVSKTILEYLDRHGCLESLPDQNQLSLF
# Summary of the method: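 Reconstituted B. subtilis Pol III holoenzyme (PolC, beta clamp, SSB, primase) preincubated with compound, then M13Gori single-stranded circular template with dNTPs/NTPs added; room temperature reaction. Stopped with EDTA/PicoGreen; dsDNA fluorescence read, EDTA as full-inhibition control.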
# [4] = target: Tumor susceptibility gene 101 protein (Homo sapiens) (UniProt Q99816); assay: qHTS Validation Assay for Iinhibitors of HIV-1 Budding by Blocking the Interaction of PTAP/TSG101 (AID 485342; calls by dose curve)
# Summary of the method: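 Tsg101 binding domain (10 uM) with FITC-labeled PTAP peptide (50 nM) in HEPES pH 7.5 buffer, 20 min at r.t. with compounds. Binding measured by fluorescence polarization.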
# [5] = target: Beta-2 adrenergic receptor (Homo sapiens) (UniProt P07550); assay: qHTS validation assay of beta-arrestin-biased ligands of beta2-adrenergic receptor (AID 485366)
# Summary of the method: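 Arrestin-recruitment (Tango) reporter: ligand-bound beta2-AR recruits beta-arrestin, releasing tTA, which upregulates luciferase. Titrations of up to 46 microM incubated 18 hr at 37 degrees C before luminescent readout.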
# [6] = target: ATP-dependent 6-phosphofructokinase (Trypanosoma brucei brucei) (UniProt O15648); assay: qHTS Validation Assay to Find Inhibitors of T. brucei phosphofructokinase (AID 485368); note: potency is the fitted concentration of half-maximal effect
# ATP-dependent 6-phosphofructokinase (Trypanosoma brucei brucei), sequence (O15648 whole entry, looked up): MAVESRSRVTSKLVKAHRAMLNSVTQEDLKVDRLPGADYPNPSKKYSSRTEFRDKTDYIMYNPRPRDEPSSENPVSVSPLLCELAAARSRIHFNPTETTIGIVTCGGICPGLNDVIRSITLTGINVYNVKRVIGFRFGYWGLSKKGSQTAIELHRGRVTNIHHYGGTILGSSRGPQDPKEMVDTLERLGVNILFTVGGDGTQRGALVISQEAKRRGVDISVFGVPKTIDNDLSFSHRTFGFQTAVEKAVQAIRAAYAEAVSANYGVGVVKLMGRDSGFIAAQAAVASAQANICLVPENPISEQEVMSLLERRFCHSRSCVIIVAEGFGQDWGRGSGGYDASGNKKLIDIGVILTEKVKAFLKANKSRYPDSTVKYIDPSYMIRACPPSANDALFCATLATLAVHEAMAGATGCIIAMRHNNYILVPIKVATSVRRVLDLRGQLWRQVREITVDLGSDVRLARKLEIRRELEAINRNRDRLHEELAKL
# Summary of the method: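 Steps: substrate mix (0.5 mM F6P, 0.1 mM ATP, MgCl2, TEA pH 8.0); compound; 1.25 nM T. brucei PFK; 45 min RT; ATP depletion 10 min; ADP-to-ATP detection 10 min; luminescence read; curve fitting and classification.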
# [7] = target: Thioredoxin reductase 1, cytoplasmic (Rattus norvegicus) (UniProt O89049); assay: qHTS Assay for Substrates of Mammalian Selenoprotein Thioredoxin Reductase 1 (TrxR1) (AID 488772);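 note: NADPH fluorescence in the first read after selenite addition and not the 8 min delta; series mostly up to about 57 µM; a drop in NADPH fluorescence below the no-compound background marks a TrxR1 substrate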
# Thioredoxin reductase 1, cytoplasmic (Rattus norvegicus), sequence (O89049 whole entry, looked up): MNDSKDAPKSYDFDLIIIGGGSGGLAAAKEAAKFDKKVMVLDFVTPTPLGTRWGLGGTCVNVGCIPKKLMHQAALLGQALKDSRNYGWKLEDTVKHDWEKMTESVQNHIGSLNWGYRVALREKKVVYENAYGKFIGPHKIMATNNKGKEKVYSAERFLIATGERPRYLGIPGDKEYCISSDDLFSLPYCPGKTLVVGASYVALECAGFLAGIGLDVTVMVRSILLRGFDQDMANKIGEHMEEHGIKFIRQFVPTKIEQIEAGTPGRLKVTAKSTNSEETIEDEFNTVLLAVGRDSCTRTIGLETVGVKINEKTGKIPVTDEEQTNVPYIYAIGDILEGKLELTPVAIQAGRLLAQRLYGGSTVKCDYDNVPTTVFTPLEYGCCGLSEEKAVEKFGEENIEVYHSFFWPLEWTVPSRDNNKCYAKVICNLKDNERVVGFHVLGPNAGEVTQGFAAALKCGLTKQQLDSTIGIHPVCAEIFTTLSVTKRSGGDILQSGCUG
# Summary of the method: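 Quantitative HTS in Tris-HCl buffer at pH 7.5 with EDTA and Tween-20, using rat TrxR1, 400 uM NADPH and 400 uM selenite (final). A fall in initial NADPH fluorescence relative to background marked substrate behaviour.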
# [8] = target: Thioredoxin reductase 1, cytoplasmic (Rattus norvegicus) (UniProt O89049); assay: qHTS Assay for Inhibitors of Mammalian Selenoprotein Thioredoxin Reductase 1 (TrxR1) (AID 488773); details: Potency: inhibition; note: nearly all actives have a fitted effect of over 40% in size; note: potency is the fitted concentration of half-maximal effect
# Summary of the method: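 Steps: enzyme (90 nM) plus NADPH (400 uM final), 5 min at ~22 deg C; compound added, 15 min; selenite (400 uM final) added; fluorescence followed for 8 min. Concentration-response curves derived from the normalized delta values.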
# [9] = target: Flap endonuclease 1 (Homo sapiens) (UniProt P39748); assay: qHTS Validation Assay for the Inhibitors of Human Flap endonuclease 1 (FEN1) (AID 488816); note: potency is the fitted concentration of half-maximal effect
# Flap endonuclease 1 (Homo sapiens), sequence (P39748 whole entry, looked up): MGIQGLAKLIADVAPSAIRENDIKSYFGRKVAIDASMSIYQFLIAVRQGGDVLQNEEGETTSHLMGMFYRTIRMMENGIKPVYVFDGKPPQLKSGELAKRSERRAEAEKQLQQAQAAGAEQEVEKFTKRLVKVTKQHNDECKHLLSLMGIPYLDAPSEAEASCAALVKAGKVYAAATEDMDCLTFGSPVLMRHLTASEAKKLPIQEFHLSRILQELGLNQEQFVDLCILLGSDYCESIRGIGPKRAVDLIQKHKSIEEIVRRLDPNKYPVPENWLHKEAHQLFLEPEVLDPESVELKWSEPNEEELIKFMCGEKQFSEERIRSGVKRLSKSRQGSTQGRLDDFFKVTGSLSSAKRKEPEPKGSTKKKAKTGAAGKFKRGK
# Summary of the method: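 Readings taken at 0 and 15 min after starting the reaction with 50 nM (final) substrate supplied the signal. Compounds had first sat with 10 nM FEN1 reagent for 15 min at room temperature. Values come from Hill-equation concentration-response fits.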
# [10] = target: M-phase phosphoprotein 8 (Homo sapiens) (UniProt Q99549); assay: qHTS Validation Assay for Inhibitors for MPP8 Chromodomain Interactions with Methylated Histone Tails (AID 488949); note: nearly all actives have a fitted effect of over 55% in size; note: potency is the fitted concentration of half-maximal effect
# M-phase phosphoprotein 8 (Homo sapiens), sequence (Q99549 whole entry, looked up): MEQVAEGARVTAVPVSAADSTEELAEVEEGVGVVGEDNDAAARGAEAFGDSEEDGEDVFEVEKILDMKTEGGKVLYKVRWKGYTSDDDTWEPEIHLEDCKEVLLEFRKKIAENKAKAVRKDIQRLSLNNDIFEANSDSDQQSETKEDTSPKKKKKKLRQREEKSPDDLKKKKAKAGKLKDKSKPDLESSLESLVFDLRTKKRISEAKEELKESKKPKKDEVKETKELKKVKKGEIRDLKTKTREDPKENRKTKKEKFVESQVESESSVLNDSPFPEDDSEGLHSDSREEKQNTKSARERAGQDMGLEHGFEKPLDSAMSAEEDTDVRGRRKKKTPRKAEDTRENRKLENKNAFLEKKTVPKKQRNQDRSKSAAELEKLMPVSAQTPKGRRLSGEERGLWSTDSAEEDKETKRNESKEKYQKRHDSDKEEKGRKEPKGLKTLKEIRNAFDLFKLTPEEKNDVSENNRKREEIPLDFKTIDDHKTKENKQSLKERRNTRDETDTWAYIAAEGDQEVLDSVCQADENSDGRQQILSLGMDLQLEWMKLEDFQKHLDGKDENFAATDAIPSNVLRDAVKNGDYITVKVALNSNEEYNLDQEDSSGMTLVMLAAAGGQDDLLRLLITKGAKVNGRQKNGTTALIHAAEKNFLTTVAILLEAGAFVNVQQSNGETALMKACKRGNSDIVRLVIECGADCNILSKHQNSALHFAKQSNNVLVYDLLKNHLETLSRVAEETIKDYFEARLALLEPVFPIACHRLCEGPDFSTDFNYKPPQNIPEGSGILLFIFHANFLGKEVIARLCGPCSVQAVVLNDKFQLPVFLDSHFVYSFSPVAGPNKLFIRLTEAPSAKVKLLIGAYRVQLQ
# Summary of the method: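 MPP8 (50 nM) was pre-bound to 50 nM biotinylated H3(1-18)K9me3 peptide in PBS pH 7.4 with 0.01% Tween-20. Compounds were then added for 30 min at room temperature, and complex disruption was read by AlphaScreen with streptavidin donor and nickel-chelate acceptor beads.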
# [11] = target: Chromobox protein homolog 1 (Homo sapiens) (UniProt P83916); assay: qHTS Validation Assay for Inhibitors of HP1-beta Chromodomain Interactions with Methylated Histone Tails (AID 488953); note: nearly all actives have a fitted effect of over 50% in size; note: potency is the fitted concentration of half-maximal effect
# Summary of the method: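 Measured as loss of AlphaScreen luminescence from streptavidin donor and nickel acceptor beads (10 ug/mL final) bridging HP1-beta and biotin-H3(1-18)K9me3, each 50 nM. Compounds met the preassembled complex for 30 min at RT.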
# [12] = target: Methanococcus maripaludis chaperonin (MmCpn) (UniProt Q6LX38); assay: High-Throughput Screening for Modulators of Cytosolic Chaperonin Activity: MmCpn Primary Screen (AID 488978);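 note: 50 nM MmCpn enzyme hydrolysing 30 µM ATP at 37 °C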
# Methanococcus maripaludis chaperonin (MmCpn), sequence (Q6LX38 1-543): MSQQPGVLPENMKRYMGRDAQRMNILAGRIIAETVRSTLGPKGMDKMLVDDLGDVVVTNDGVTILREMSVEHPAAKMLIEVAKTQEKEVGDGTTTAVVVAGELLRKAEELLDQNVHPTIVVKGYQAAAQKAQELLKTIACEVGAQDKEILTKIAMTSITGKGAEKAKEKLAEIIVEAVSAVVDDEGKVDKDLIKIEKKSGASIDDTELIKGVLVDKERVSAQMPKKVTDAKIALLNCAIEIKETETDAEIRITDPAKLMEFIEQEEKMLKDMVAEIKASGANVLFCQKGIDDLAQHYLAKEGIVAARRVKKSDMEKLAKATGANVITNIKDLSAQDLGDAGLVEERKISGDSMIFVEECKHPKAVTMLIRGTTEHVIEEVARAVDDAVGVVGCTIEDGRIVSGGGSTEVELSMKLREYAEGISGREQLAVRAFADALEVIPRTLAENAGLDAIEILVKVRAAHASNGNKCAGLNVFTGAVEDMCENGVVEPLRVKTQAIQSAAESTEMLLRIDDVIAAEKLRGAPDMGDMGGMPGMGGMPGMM
# Summary of the method: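 MmCpn at 50 nM final was preincubated 5 min at RT with compound. ATP was then added at 30 uM final for 10 min at 37 C. ADP formed was detected by Transcreener HTRF (665/590 nm).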
# [13] = target: D(1A) dopamine receptor (Homo sapiens) (UniProt P21728); assay: HTS Assay for Allosteric Agonists of the Human D1 Dopamine Receptor: Primary Screen for Agonists (AID 488981); note: potency is the fitted concentration of half-maximal effect
# Summary of the method: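 Calcium flux in an inducible, force-coupled HEK293 Trex D1 line (overnight at 30 C): agonist mode is the 180 s kinetic read after compound; potentiator mode is the following 180 s read after dopamine at EC20.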
# [14] = Cytometry Cell-Based qHTS for Inhibitors of the mTORC1 Signaling Pathway in MEF cells (AID 2668); note: potency is the fitted concentration of half-maximal effect
# Summary of the method: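 MEFs (Tsc2-/-, p53-/- stably expressing WT Tsc2) treated 24 h at 37 degree Celsius, fixed, stained with Alexa-488 anti-phospho-rpS6 Ser235/236 and propidium iodide; Acumen laser scanning. Reported as % positive cells, phospho-S6 normalized to PI.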
# [15] = target: Transient receptor potential cation channel subfamily V member 1 (Homo sapiens) (UniProt Q8NER1); assay: HTS Assay for Compounds that Act as Enhancers of the Vanilloid Receptor 1 (AID 488979)
# Transient receptor potential cation channel subfamily V member 1 (Homo sapiens), sequence (Q8NER1 whole entry, looked up): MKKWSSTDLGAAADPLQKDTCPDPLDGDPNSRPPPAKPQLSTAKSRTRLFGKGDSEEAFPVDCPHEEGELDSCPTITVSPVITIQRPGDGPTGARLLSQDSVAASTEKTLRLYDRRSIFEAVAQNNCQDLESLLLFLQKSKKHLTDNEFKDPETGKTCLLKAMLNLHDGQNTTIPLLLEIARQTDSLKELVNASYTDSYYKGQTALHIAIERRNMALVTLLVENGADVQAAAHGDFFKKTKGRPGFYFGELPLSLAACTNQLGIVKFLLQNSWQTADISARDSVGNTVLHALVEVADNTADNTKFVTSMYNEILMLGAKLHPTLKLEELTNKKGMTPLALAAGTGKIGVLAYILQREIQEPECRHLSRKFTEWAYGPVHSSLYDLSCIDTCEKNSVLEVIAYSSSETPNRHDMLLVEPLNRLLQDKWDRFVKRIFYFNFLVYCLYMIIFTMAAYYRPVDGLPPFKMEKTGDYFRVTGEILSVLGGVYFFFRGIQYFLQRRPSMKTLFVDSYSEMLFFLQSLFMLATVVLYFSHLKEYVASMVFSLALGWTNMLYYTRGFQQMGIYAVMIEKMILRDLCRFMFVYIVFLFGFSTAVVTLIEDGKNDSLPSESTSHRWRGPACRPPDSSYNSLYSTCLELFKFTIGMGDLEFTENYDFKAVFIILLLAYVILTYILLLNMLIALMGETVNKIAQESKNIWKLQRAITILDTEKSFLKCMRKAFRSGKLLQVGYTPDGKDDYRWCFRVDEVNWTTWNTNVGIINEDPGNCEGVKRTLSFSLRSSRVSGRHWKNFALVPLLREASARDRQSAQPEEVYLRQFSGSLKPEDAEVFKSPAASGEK
# Summary of the method: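 Calcium influx kinetics via Fluo-8 (480/520 nm) in TRPV1-expressing cells, 2000/well cultured overnight at 35.5C. Compound-alone read 3 min (agonist phase), followed by EC20 capsaicin challenge for 2 min (enhancer phase).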
# [16] = target: Thyrotropin receptor (Homo sapiens) (UniProt P16473); assay: qHTS Assay for Antagonists of the Thyroid Stimulating Hormone Receptor (AID 488980); note: series mostly up to about 58 µM
# Summary of the method: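 TSHR-transfected HEK293 cells (2000/well) in HEPES-buffered HBSS with 70 uM RO 20-1724 were stimulated with 4 nM TSH (EC80, final) in the presence of compound. cAMP was measured by HTRF competition after lysis and 30 min at RT.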
# [17] = Validation screen for small molecules that induce DNA re-replication in MCF 10A normal breast cells (AID 463097); note: nearly all actives have a fitted effect of over 60% in size
# Summary of the method: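 MCF 10A cells exposed to compound 48 hr at 37 C, 5% CO2, then Hoechst-stained 40 min. Laser-scanning imaging of nuclear DNA content (405 nm ex, 500-530 nm em); re-replication scored as rise in nuclei with elevated fluorescence intensity.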
# [18] = Quantitative high throughput screen for delayed death inhibitors of the malarial parasite plastid, 96 hour incubation (AID 488745); note: nearly all actives have a fitted effect of over 70% in size; note: potency is the fitted concentration of half-maximal effect
# Summary of the method: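 Growth of reporter-bearing P. falciparum in red cells is measured after 96 h with compound, covering two erythrocytic cycles. Luminescence from the integrated luciferase serves as the growth signal.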
# [19] = Quantitative high throughput screen for delayed death inhibitors of the malarial parasite plastid, 48 hour incubation (AID 488752); note: nearly all actives have a fitted effect of over 65% in size; note: potency is the fitted concentration of half-maximal effect
# Summary of the method: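 One parasite generation (48 h, 37 C, 5% CO2) of luciferase-reporter P. falciparum in erythrocytes is run with test compound; decreased luminescence indicates inhibited growth.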
SMILES,Potency [1],Potency [2],Potency [3],outcome [4],outcome [5],Potency [6],Potency [7],Potency [8],Potency [9],Potency [10],Potency [11],outcome [12],Potency [13],Potency [14],outcome [15],outcome [16],Potency [17],Potency [18],Potency [19]
CCCC1(C)C(C#N)(C#N)C1(C#N)C#N,2.33 µM (active),inactive,inactive,inactive,inactive,inactive,inactive,10.6 µM (active),inactive,inactive,inactive,inactive,inactive,–,–,–,–,–,–
CC[C@@H](C)[C@H]1O[C@]2(CC[C@H]1C)C[C@@H]1C[C@@H](CC=C(C)[C@@H](O[C@H]3C[C@H](OC)[C@@H](O[C@H]4C[C@H](OC)[C@@H](O)[C@H](C)O4)[C@H](C)O3)[C@@H](C)C=CC=C3CO[C@@H]4[C@H](O)C(C)=C[C@@H](C(=O)O1)[C@]34O)O2,–,inactive,–,inactive,inactive,inactive,–,inactive,inactive,–,inactive,inactive,inactive,–,–,–,–,–,–
O=C(/C=C/c1ccc(O)c(O)c1)OCCc1ccccc1,–,inactive,inactive,inactive,inactive,–,inactive,inactive,inactive,–,–,inactive,–,3.29 µM (active),inactive,inactive,–,–,–
C=C/C(C)=C/[C@@]1(C)SC(=O)C(C)=C1O,–,–,–,–,–,–,–,–,–,50.1 µM (active),–,–,–,–,inactive,inactive,inactive,inactive,inactive
CN(C)c1ccc(/C=C2\C(=O)Nc3ccccc32)cc1,–,inactive,inactive,inactive,inactive,–,–,–,inactive,28.2 µM (active) and 10.6 µM (active),28.2 µM (active),inactive,inactive,–,inactive,inactive,–,–,–
CN(C)c1nc2c(Br)c(Br)c(Br)c(Br)c2[nH]1,–,inactive,inactive,inactive,inactive,inactive,inactive,–,inactive,–,inactive,inactive,–,–,inactive,inactive,–,–,inactive
COc1ccccc1N1CCN(CCCCNS(=O)(=O)c2cccc3c(N(C)C)cccc23)CC1,–,inactive,inactive,inactive,inactive,–,inactive,inactive,inactive,inactive,–,inactive,inactive,16.5 µM (active),inactive,inactive,–,inactive,inactive
NC[C@@H]1O[C@H](C23CC4CC(CC(C4)C2)C3)Cc2c1ccc(O)c2O,–,inactive,–,inactive,inactive,–,inactive,inactive,inactive,20 µM (active) and inactive,–,inactive,–,–,–,inactive,–,3.29 µM (active),3.7 µM (active)
O=C(/C=C/c1ccc(O)cc1)c1ccc(O)cc1O,inactive,inactive,inactive,inactive,inactive,–,inactive,–,inactive,inactive,–,inactive,–,–,inactive,inactive,–,–,–
O=[N+]([O-])c1ccc2c(c1)S(=O)(=O)C=C2,1.85 µM (active),inactive,inactive,inactive,inactive,–,inactive,2.12 µM (active),inactive,–,–,inactive,inactive,–,–,–,–,–,–
O=S(=O)(c1cccc2c(I)cccc12)N1CCCNCC1,–,inactive,inactive,inactive,inactive,–,inactive,–,inactive,inactive,–,inactive,14.1 µM (active),–,–,inactive,–,inactive,inactive
CCOC(=O)C1=C(C)NC(C)=C(C(=O)OCC)C1c1c(F)c(F)c(F)c(F)c1F,–,inactive,inactive,inactive,inactive,–,inactive,inactive,inactive,inactive,inactive,inactive,inactive,–,–,–,–,–,–
Nc1ccn([C@@H]2O[C@H](CO)[C@@H](O)[C@@H]2O)c(=O)n1,–,–,–,–,–,–,–,–,–,inactive,–,–,–,–,inactive,–,–,–,inactive
O=C1O/C(=C/Br)CCC1c1cccc2ccccc12 (centres undefined),–,inactive,inactive,inactive,inactive,–,inactive,2.67 µM (active),inactive,inactive,inactive,inactive,inactive,–,inactive,inactive,–,inactive,inactive
Cn1ncc(S(=O)(=O)Cc2ccccc2)c(Br)c1=O,–,inactive,inactive,inactive,inactive,–,inactive,0.947 µM (active),inactive,–,–,inactive,inactive,–,–,–,–,–,–
COc1cc2nc(N3CCN(C(=O)OCc4ccccc4)C(C(=O)NC(C)(C)C)C3)nc(N)c2cc1OC (centres undefined),–,inactive,–,inactive,inactive,–,inactive,inactive,–,inactive,inactive,inactive,inactive,–,inactive,inactive,–,–,–
CSc1ccccc1N1CCN(CCCCCC(=O)NC2CCCc3ccccc32)CC1 (centres undefined),–,inactive,–,inactive,inactive,inactive,inactive,inactive,inactive,–,50.1 µM (active),inactive,inactive,11.7 µM (active),–,–,–,–,–
Oc1cc(O)cc(/C=C/c2ccc(O)c(O)c2)c1,–,inactive,–,inactive,inactive,3.79 µM (active),inactive,–,0.844 µM (active),39.8 µM (active),44.7 µM (active),inactive,–,–,inactive,inactive,–,–,–
CO/N=C(\C(=O)N[C@@H]1C(=O)N2C(C(=O)O)=C(COC(C)=O)CS[C@H]12)c1csc(N)n1 (stereo in doubt),–,–,–,–,–,–,–,–,–,56.2 µM (active),–,–,–,–,inactive,inactive,inactive,inactive,inactive
Nc1ncnc2c1c(I)cn2[C@@H]1C[C@H](N)[C@@H](O)[C@H]1O,inactive,inactive,–,inactive,inactive,–,inactive,inactive,inactive,inactive,inactive,inactive,inactive,–,–,–,–,–,–
